Results filed as inconclusive are left out. Activity calls are given as the source filed them. Unless noted, calls come from the whole dose curve; as a rule, active = well fitted curve in the direction sought with a large enough effect in the repeat runs; inconclusive = weak or mixed curves; inactive = no such curve, though single readings can be large; an effect the other way counts as inactive or inconclusive.
Assays:
[1] = qHTS assay to identify aromatase inhibitors - cell viability counter screen (AID 743084);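 note: cells stimulated with testosterone during compound exposure; nearly all actives have a fitted effect of over 55% in size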; note: potency is the fitted concentration of half-maximal effect
[2] = target: Aryl hydrocarbon receptor (Homo sapiens) (UniProt P35869); assay: qHTS assay to identify small molecule that activate the aryl hydrocarbon receptor (AhR) signaling pathway (AID 743085);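 note: HG2L7.5c1 human HepG2 liver cells with stably integrated DRE-driven firefly reporter; series mostly up to about 70 µM; nearly all actives have a fitted effect of over 15% in size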
Aryl hydrocarbon receptor (Homo sapiens), sequence (P35869 whole entry, looked up): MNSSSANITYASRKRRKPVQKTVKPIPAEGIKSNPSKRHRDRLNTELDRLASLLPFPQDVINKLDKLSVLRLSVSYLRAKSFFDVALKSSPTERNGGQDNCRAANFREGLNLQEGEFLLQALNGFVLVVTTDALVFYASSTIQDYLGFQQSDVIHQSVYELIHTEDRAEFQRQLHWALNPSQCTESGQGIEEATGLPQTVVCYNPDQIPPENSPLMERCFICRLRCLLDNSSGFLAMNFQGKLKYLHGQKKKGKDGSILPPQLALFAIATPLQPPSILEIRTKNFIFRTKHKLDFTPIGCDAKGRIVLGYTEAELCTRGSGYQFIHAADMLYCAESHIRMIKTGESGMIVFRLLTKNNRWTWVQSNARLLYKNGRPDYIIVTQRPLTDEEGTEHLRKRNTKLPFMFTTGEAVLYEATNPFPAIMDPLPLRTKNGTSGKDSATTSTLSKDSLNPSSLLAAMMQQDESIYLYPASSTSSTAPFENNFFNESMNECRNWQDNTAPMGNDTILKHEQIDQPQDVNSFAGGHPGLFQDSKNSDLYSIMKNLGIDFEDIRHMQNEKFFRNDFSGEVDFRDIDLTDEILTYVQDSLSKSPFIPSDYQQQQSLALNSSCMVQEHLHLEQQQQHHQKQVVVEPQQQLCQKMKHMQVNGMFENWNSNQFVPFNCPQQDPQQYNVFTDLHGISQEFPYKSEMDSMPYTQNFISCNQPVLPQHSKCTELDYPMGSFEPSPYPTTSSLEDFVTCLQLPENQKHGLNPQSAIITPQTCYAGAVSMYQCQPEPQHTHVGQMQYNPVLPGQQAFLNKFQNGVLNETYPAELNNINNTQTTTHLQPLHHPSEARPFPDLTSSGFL
How it was run: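 Steps: seed HepG2-AhR-luc cells; allow 5 h at 37C; pin-transfer test compound or vehicle; incubate 24 h at 37C; add viability dye (30 min, 37C) and read fluorescence; add luciferase substrate (30 min, RT) and read luminescence.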

[3] = qHTS assay to identify small molecule that activate the aryl hydrocarbon receptor (AhR) signaling pathway - cell viability counter screen (AID 743086); note: nearly all actives have a fitted effect of over 45% in size; note: potency is the fitted concentration of half-maximal effect
How it was run: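 HepG2-AhR-luc (HG2L7.5c1) cells, 4000/well, were preincubated 5 h at 37C, exposed to compound in qHTS format for 24 hr at 37C, then given CellTiter-Fluor for 30 min; viability was read as fluorescence in the reporter wells.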

[4] = target: Peroxisome proliferator-activated receptor gamma (Homo sapiens) (UniProt P37231); assay: qHTS assay to identify small molecule agonists of the peroxisome proliferator-activated receptor gamma (PPARg) signaling pathway (AID 743094; active = well fitted activation curve with a large enough effect in the signal ratio in the repeat runs, not every such curve was filed as active; the % refers to the signal ratio)
Peroxisome proliferator-activated receptor gamma (Homo sapiens), sequence (P37231 whole entry, looked up): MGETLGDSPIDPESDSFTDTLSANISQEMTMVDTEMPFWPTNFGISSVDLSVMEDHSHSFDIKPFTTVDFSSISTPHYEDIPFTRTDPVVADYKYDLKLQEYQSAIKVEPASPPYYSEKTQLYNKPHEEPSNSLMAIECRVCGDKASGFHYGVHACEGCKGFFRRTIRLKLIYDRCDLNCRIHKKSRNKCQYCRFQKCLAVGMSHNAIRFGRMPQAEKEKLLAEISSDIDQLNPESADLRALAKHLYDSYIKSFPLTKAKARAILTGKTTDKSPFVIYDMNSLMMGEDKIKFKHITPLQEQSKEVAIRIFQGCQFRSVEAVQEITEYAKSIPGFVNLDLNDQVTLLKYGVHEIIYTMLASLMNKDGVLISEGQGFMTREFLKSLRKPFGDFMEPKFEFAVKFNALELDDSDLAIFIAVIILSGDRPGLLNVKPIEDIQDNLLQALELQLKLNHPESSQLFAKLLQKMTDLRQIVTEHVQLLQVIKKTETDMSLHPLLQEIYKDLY
How it was run: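 GeneBLAzer PPARg UAS-bla HEK293H cells were plated, rested 5 h, then exposed to compounds for 17 h at 37C. Beta-lactamase activity was read by LiveBLAzer B/G FRET substrate fluorescence after 1 h at room temperature.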

[5] = qHTS assay to identify small molecule antagonists of the peroxisome proliferator-activated receptor gamma (PPARg) signaling pathway - cell viability counter screen (AID 743194); note: nearly all actives have a fitted effect of over 55% in size
How it was run: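 PPARg-UAS-bla HEK293H cells were plated, rested 5 h at 37 C, then treated with compounds plus rosiglitazone (50 nM final) for 17 h at 37 C; viability was then read by CellTiter-Glo luminescence after 30 min at room temperature.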

[6] = qHTS assay for small molecule agonists of the antioxidant response element (ARE) signaling pathway - cell viability counter screen (AID 743203; calls by dose curve; note: nearly all actives have a fitted effect of over 55% in size)
How it was run: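 ARE-bla HepG2 cells were plated, rested 5 h at 37C/5% CO2, then exposed to compounds in DMSO for 16 h. Viability was read as CellTiter-Glo luminescence after 30 min at room temperature, in the same wells as the ARE screen.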

[7] = qHTS assay for small molecule activators of the heat shock response signaling pathway - cell viability counter screen (AID 743209); note: nearly all actives have a fitted effect of over 50% in size
How it was run: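 HSE-bla HeLa cells plated overnight, then exposed to Tox21 compounds (23 nL in DMSO) for 5 h at 37 C. After the bla reporter read, CellTiter-Glo was added in the same wells and luminescence read after 30 min at room temperature.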

[8] = qHTS assay for small molecule activators of the heat shock response signaling pathway (AID 743210; active = well fitted activation curve with a large enough effect in the signal ratio in the repeat runs, with a control signal flat, not every such curve was filed as active; the % refers to the signal ratio;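 note: HeLa cells with beta-lactamase reporter driven by heat shock elements; series mostly up to about 63 µM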)
How it was run: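 Reporter gene assay: HeLa cells stably bearing an HSE-bla construct, compound treatment 5 h at 37 C, LiveBLAzer substrate 2.5 h at RT, fluorescence intensity.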

[9] = qHTS assay for small molecule agonists of the antioxidant response element (ARE) signaling pathway (AID 743202; active = well fitted activation curve with a large enough effect in the signal ratio in the repeat runs, not every such curve was filed as active; the % refers to the signal ratio; note: potency is the fitted concentration of half-maximal effect)
How it was run: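 Compounds delivered in DMSO to ARE-bla HepG2 cells (2,000 cells/well, pre-incubated 5 h) and left 16 h at 37 C. LiveBLAzer B/G FRET substrate then added for 2 h at RT before fluorescence reading.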

[10] = target: Peroxisome proliferator-activated receptor gamma (Homo sapiens) (UniProt P37231); assay: qHTS assay to identify small molecule antagonists of the peroxisome proliferator-activated receptor gamma (PPARg) signaling pathway (AID 743191; calls by dose curve; note: nearly all actives have a fitted effect of over 30% in size; note: potency is the fitted concentration of half-maximal effect)
How it was run: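 GeneBLAzer PPARg UAS-bla HEK293H cells carrying a UAS-driven beta-lactamase reporter were plated at 3000 cells/well, preincubated 5 h at 37C, then given compound for 17 h at 37C; LiveBLAzer B/G FRET substrate was read after 1 h at room temperature.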

Measured: Potency

CCCCCOC(=O)COc1cc(N2C(=O)C3=C(CCCC3)C2=O)c(F)cc1Cl
not listed: [9] | [10]
inactive: all other assays above

CC(=O)[C@@]1(O)CC[C@H]2[C@@H]3C[C@H](C)C4=CC(=O)CC[C@]4(C)[C@H]3CC[C@@]21C
not listed: [9] | [10]
inactive: all other assays above

FC(F)(F)C(F)(F)C(F)(F)C(F)(F)C(F)(F)C(F)(F)CCI
not listed: [6] | [10]
inactive: all other assays above

CC1=CCC(C(C)C)C=C1 (stereo unspecified)
not listed: [9] | [10]
inactive: all other assays above

CN1CCN(C2=Nc3ccccc3Sc3ccc(Cl)cc32)CC1
not listed: [4]
inactive: all other assays above

CN1CCC(=C2c3ccccc3C=Cc3ccccc32)CC1
not listed: [5] | [10]
inactive: all other assays above

OCCC1CCCCN1 (stereo unspecified)
not listed: [9] | [10]
inactive: all other assays above

CC(=O)O[C@@H]1C(=O)O[C@@H]2[C@H]1OC(=O)[C@@H]2OC(C)=O
active: [9] 10.6 µM
not listed: [10]
inactive: all other assays above

S=C(S)NCCNC(=S)S
active: [9] 60 µM
not listed: [10]
inactive: all other assays above

Cc1cc(C)c(S(=O)(=O)O)cc1N=Nc1cc(S(=O)(=O)O)c2ccccc2c1O
active: [1] 24.3 µM | [3] 27.3 µM
not listed: [9] | [10]
inactive: all other assays above

CC[C@H](C)[C@@H](C(=O)O)n1sc2ccccc2c1=O
not listed: [8] | [9] | [10]
inactive: all other assays above

Cl/C(=C\n1cncn1)c1ccc(Cl)cc1Cl
not listed: [8] | [9] | [10]
inactive: all other assays above

COc1ccccc1OC(=O)Oc1ccccc1OC
not listed: [10]
inactive: all other assays above

CC1(C)CCC(C)(C)c2cc(NC(=O)c3ccc(C(=O)O)cc3)ccc21
not listed: [8] | [9] | [10]
inactive: all other assays above

CCCCCCCCCO
not listed: [9] | [10]
inactive: all other assays above

CN(c1nccc(=O)[nH]1)C1CCN(c2nc3ccccc3n2Cc2ccc(F)cc2)CC1
not listed: [9] | [10]
inactive: all other assays above

O=C(Nc1ccccc1)OCC(CN1CCCCC1)OC(=O)Nc1ccccc1 (stereo unspecified)
active: [10] 16.8 µM
not listed: [4] | [8] | [9]
inactive: all other assays above

CCN(CC)CCc1nc(-c2ccccc2)no1
not listed: [9] | [10]
inactive: all other assays above

CCOC(=O)C1=NN(c2ccccc2)C(=O)C1
not listed: [4] | [6] | [8]
inactive: all other assays above

CC(C)CC=O
not listed: [5] | [8] | [10]
inactive: all other assays above

OC(CCN1CCCCC1)(c1ccccc1)C1CCCCC1 (stereo unspecified)
not listed: [5] | [6] | [10]
inactive: all other assays above

CCCCOCCOCCOCCOCCO
not listed: [10]
inactive: all other assays above

O=C(CCN1CCN2CCCC2C1)N1c2ccccc2Sc2ccc(Cl)cc21 (stereo unspecified)
active: [3] 23.7 µM
not listed: [9] | [10]
inactive: all other assays above

Cc1ccc2c(ccc3ccccc32)c1
not listed: [5] | [10]
inactive: all other assays above

CN1CCC(OC(c2ccccc2)c2ccccc2)CC1
not listed: [10]
inactive: all other assays above

CC(=O)N(O)CCCCCNC(=O)CCC(=O)N(O)CCCCCNC(=O)CCC(=O)N(O)CCCCCN
not listed: [9] | [10]
inactive: all other assays above

NC(=S)N/N=C/c1cccnc1
not listed: [5] | [10]
inactive: all other assays above

CCCCOC(=O)/C=C\C(=O)OCCCC
not listed: [8] | [9] | [10]
inactive: all other assays above

CN(C(=O)CCCOc1ccc2[nH]c(=O)ccc2c1)C1CCCCC1
not listed: [10]
inactive: all other assays above

From PubChem BioAssay (Tox21)
